Here are results for seven sequences from publication PMC7862700, “An all-to-all approach to the identification of sequence-specific readers for epigenetic DNA modifications on cytosine”.

What all share (assay): DAPPL (digital affinity profiling via proximity ligation, sequencing); 10 mM Tris-HCl pH 7.5, 50 mM NaCl, 1 mM DTT, 4% glycerol, room temperature, 30 min; GST-TFs on glutathione beads, 16-mer random dsDNA library, 0.1% formaldehyde crosslink after washing; high values mean tight binding
Common to all, as to conditions: protein: recombinant; tags: N-terminal GST; dsDNA, one strand shown

One assay concerns the target T1, ERF (Homo sapiens, UniProt P50548 1-548).
T1 sequence: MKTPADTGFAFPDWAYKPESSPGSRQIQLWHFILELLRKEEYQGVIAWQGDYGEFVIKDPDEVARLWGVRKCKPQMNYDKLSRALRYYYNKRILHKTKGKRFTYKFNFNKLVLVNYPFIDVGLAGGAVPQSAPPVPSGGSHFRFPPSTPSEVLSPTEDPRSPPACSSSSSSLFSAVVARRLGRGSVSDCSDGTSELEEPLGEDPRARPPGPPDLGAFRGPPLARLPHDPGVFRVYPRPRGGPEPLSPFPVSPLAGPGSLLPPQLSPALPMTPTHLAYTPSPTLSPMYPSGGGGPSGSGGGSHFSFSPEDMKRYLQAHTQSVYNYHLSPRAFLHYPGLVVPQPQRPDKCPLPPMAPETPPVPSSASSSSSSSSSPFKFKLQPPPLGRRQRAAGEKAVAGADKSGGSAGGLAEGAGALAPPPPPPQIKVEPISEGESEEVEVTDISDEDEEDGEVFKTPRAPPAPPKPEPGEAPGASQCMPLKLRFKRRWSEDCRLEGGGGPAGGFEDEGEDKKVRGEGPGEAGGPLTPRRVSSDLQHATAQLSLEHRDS
The essentials:
(§1)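 Human transcription factors fused to GST were expressed in yeast, captured on glutathione beads, given DNA barcodes and pooled with a GST-only negative control. Pools were incubated with 200 nmole of a 16-mer random double-stranded DNA library in Tris/NaCl/DTT/glycerol buffer at room temperature for 30 min. They were then washed, crosslinked with 0.1% formaldehyde, proximity-ligated (BsaI/T4 ligase, 1 h, 37 °C), PCR-amplified and sequenced on an Illumina NextSeq500. Binding signal is each 6-mer's read frequency for a factor divided by its frequency for the GST control.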

For the next assay, the target named is T2, ETV3L (Homo sapiens, UniProt Q6ZN32 1-361).
T2 sequence: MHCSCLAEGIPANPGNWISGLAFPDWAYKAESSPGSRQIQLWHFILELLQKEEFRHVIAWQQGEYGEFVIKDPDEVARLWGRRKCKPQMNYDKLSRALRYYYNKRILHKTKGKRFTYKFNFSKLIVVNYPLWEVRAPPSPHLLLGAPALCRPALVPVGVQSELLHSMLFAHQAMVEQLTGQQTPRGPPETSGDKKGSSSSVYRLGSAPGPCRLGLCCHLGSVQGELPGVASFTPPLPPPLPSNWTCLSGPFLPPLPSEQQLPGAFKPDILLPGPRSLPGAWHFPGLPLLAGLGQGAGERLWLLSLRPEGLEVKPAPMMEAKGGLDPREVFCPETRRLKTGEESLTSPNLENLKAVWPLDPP
The essentials: as §1

The target in another assay is T3, ETS2 (Homo sapiens, UniProt P15036 1-469).
T3 sequence: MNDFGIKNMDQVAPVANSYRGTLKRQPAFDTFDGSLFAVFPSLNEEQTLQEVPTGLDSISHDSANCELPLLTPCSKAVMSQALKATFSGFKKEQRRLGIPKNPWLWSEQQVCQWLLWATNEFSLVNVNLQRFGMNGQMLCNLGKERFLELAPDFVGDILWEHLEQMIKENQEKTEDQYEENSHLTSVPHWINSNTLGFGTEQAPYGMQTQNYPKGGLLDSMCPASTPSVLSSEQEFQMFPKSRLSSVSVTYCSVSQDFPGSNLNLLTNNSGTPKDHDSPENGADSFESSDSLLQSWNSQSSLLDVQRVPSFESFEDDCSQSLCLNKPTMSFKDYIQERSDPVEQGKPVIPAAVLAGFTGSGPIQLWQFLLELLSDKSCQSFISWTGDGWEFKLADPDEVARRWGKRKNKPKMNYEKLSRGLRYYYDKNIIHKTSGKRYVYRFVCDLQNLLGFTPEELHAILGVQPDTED
The essentials:
as §1

A further assay deals with T4, SPDEF (Homo sapiens, UniProt O95238 1-335).
T4 sequence: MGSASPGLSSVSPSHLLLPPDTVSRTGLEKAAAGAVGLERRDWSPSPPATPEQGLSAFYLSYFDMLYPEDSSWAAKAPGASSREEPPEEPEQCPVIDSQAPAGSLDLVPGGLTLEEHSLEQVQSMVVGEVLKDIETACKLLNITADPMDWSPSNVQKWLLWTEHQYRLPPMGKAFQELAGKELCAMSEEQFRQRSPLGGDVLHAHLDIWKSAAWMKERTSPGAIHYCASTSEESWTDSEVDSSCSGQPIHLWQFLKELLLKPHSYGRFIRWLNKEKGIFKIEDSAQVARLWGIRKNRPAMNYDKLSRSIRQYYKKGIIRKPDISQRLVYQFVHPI
The method, boiled down:
as §1

A further assay has as its target T5, ETV7 (Homo sapiens, UniProt Q9Y603 1-341).
T5 sequence: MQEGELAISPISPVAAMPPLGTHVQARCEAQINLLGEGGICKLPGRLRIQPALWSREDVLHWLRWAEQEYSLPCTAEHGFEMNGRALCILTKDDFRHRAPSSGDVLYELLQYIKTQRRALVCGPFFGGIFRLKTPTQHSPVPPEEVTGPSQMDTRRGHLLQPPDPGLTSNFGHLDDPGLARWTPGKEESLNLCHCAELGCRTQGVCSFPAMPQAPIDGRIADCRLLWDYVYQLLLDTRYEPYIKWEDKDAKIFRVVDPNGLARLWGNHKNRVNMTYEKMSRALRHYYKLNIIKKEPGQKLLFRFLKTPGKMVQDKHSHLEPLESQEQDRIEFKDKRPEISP
The method, boiled down: as §1

For another assay, the target named is T6, ELF5 (Homo sapiens, UniProt Q9UKW6-2 1-255).
T6 sequence: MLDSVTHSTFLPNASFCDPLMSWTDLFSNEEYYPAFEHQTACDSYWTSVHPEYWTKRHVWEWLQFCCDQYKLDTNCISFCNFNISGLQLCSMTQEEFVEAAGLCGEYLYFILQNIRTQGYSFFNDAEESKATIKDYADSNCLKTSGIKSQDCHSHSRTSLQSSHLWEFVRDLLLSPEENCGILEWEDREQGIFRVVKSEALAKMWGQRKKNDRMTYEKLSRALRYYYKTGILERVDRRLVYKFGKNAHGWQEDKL
The essentials: as §1

The target in a further assay is T7, ETV3 (Homo sapiens, UniProt P41162-2 1-143).
T7 sequence: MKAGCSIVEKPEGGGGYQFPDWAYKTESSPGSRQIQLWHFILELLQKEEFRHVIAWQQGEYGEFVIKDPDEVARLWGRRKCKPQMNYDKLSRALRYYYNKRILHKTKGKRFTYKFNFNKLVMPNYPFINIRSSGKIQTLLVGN
The method, boiled down: as §1

For a further assay, the target named is ETV6 (Homo sapiens, UniProt P41212 1-452). The essentials:
as §1

ETV6, sequence (P41212 whole entry): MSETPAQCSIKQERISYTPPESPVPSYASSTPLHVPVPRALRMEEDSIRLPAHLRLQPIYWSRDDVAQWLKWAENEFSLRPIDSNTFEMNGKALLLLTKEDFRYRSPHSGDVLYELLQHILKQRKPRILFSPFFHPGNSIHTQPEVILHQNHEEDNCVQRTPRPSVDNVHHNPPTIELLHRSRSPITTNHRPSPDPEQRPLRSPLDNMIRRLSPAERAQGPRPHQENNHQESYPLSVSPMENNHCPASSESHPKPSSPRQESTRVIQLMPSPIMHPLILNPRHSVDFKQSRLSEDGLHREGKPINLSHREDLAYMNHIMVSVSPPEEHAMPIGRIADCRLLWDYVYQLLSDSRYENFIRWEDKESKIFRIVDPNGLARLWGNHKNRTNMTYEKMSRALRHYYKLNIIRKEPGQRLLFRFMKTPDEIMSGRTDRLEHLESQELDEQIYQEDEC

Turning to TAGAAT, the binding signal is 1.17 fold enrichment (6-mer frequency, TF over GST control) with ERF; 1.09 fold enrichment (6-mer frequency, TF over GST control) in the assay with ETV3L; 1.06 fold enrichment (6-mer frequency, TF over GST control) with ETS2; 1.07 fold enrichment (6-mer frequency, TF over GST control) with SPDEF; 1.13 fold enrichment (6-mer frequency, TF over GST control) in the assay with ETV7; 1.08 fold enrichment (6-mer frequency, TF over GST control) with ELF5. For the same sequence, the binding signal with ETV3 was 1.05 fold enrichment (6-mer frequency, TF over GST control); in the assay with ETV6 it was 1.15 fold enrichment (6-mer frequency, TF over GST control).

For the sequence CACTGT, the binding signal with ERF was 1.16 fold enrichment (6-mer frequency, TF over GST control); with ETV3L it was 1.09 fold enrichment (6-mer frequency, TF over GST control); in the assay with ETS2 it was 1.13 fold enrichment (6-mer frequency, TF over GST control); with SPDEF, 1.11 fold enrichment (6-mer frequency, TF over GST control); with ETV7, 1.13 fold enrichment (6-mer frequency, TF over GST control); in the assay with ELF5 it was 1.12 fold enrichment (6-mer frequency, TF over GST control). For the same sequence, the binding signal was 1.12 fold enrichment (6-mer frequency, TF over GST control) with ETV3 and 1.05 fold enrichment (6-mer frequency, TF over GST control) with ETV6.

Regarding TCATCA, the binding signal with ERF was 1.23 fold enrichment (6-mer frequency, TF over GST control); with ETV3L, 1.18 fold enrichment (6-mer frequency, TF over GST control); with ETS2, 1.15 fold enrichment (6-mer frequency, TF over GST control); in the assay with SPDEF, 1.12 fold enrichment (6-mer frequency, TF over GST control); in the assay with ETV7, 1.15 fold enrichment (6-mer frequency, TF over GST control); with ELF5, 1.16 fold enrichment (6-mer frequency, TF over GST control). Also, the binding signal was 1.22 fold enrichment (6-mer frequency, TF over GST control) with ETV3 and 1.08 fold enrichment (6-mer frequency, TF over GST control) in the assay with ETV6.

As to TCCAAA, the binding signal with ERF was 1.14 fold enrichment (6-mer frequency, TF over GST control); in the assay with ETV3L, 1.18 fold enrichment (6-mer frequency, TF over GST control); with ETS2, 1.16 fold enrichment (6-mer frequency, TF over GST control); with SPDEF it was 1.15 fold enrichment (6-mer frequency, TF over GST control); with ETV7, 1.14 fold enrichment (6-mer frequency, TF over GST control); in the assay with ELF5 it was 1.15 fold enrichment (6-mer frequency, TF over GST control). Also, the binding signal is 1.2 fold enrichment (6-mer frequency, TF over GST control) in the assay with ETV3 and 1.14 fold enrichment (6-mer frequency, TF over GST control) with ETV6.

Regarding GGTCCC, the binding signal was 1.18 fold enrichment (6-mer frequency, TF over GST control) with ERF; 1.25 fold enrichment (6-mer frequency, TF over GST control) with ETV3L; 1.12 fold enrichment (6-mer frequency, TF over GST control) with ETS2; 1.29 fold enrichment (6-mer frequency, TF over GST control) in the assay with SPDEF; 1.15 fold enrichment (6-mer frequency, TF over GST control) in the assay with ETV7; 1.13 fold enrichment (6-mer frequency, TF over GST control) in the assay with ELF5. For the same sequence, the binding signal is 1.2 fold enrichment (6-mer frequency, TF over GST control) with ETV3 and 1.09 fold enrichment (6-mer frequency, TF over GST control) with ETV6.

For TGTATC, the binding signal in the assay with ERF is 1.39 fold enrichment (6-mer frequency, TF over GST control); with ETV3L, 1.28 fold enrichment (6-mer frequency, TF over GST control); in the assay with ETS2, 1.42 fold enrichment (6-mer frequency, TF over GST control); with SPDEF, 1.89 fold enrichment (6-mer frequency, TF over GST control); in the assay with ETV7, 1.31 fold enrichment (6-mer frequency, TF over GST control); with ELF5, 1.51 fold enrichment (6-mer frequency, TF over GST control). Also, the binding signal in the assay with ETV3 is 1.54 fold enrichment (6-mer frequency, TF over GST control); with ETV6, 1.36 fold enrichment (6-mer frequency, TF over GST control).

For the sequence CTAAAA, the binding signal with ERF was 1.2 fold enrichment (6-mer frequency, TF over GST control); with ETV3L, 1.2 fold enrichment (6-mer frequency, TF over GST control); with ETS2, 1.21 fold enrichment (6-mer frequency, TF over GST control); in the assay with SPDEF it was 1.19 fold enrichment (6-mer frequency, TF over GST control); with ETV7, 1.1 fold enrichment (6-mer frequency, TF over GST control); with ELF5, 1.11 fold enrichment (6-mer frequency, TF over GST control). For the same sequence, the binding signal with ETV3 was 1.12 fold enrichment (6-mer frequency, TF over GST control); in the assay with ETV6, 1.15 fold enrichment (6-mer frequency, TF over GST control).
